From PubChem BioAssay
aSyn 5UTR act: Activators via SNCA 5'UTR binding, MLPCN | AID 1814 | alpha-synuclein 5'UTR reporter, activators screen | 7.1% of 300,000 active | activity score, % (tested at 7.5 µM), hits read low; in the data active = activity score below about -60%
Numbers stand for hits; – = inactive. These entries were drawn from the full list.

SMILES | aSyn 5UTR act
O=C(c1cccs1)c1no[n+]([O-])c1C(=O)c1cccs1 | –
O=C(/C=C/c1ccc(OCCCF)cc1)N1CCOCC1 | -70
Brc1ccc(-c2nnc(-c3ccccc3)c(N3CCSCC3)n2)cc1 | -85.1
CCNc1oc(-c2cccc3ccccc23)nc1C#N | -88
CCc1cccc2c(C(=O)COC(=O)c3ccccc3)c[nH]c12 | -186.1
CCS(=O)(=O)N1CCCC(c2nc(-c3cccc(OC)c3)no2)C1 (stereo unspecified) | -102
COc1cc(OC)cc(C(=O)Nc2ccc(N3CCN(C(=O)c4cccs4)CC3)cc2)c1 | -180.3
O=[N+]([O-])c1cc(/C=N/N/C(=N/c2ccccn2)c2ccccn2)ccc1O | -90.9
O=C1c2ccccc2C(=O)C1c1ccccn1 | -105
Cc1cc(N)ccc1N=Nc1c(C)n(C)n(-c2ccccc2)c1=O | -73.2
O=C(NNC(=O)c1cc2ccccc2oc1=O)c1ccccc1 | -108
Cc1ccc(/C(O)=C2\C(=O)C(=O)N(Cc3cccnc3)C2c2ccccc2[N+](=O)[O-])cc1 (stereo unspecified) | -99
O=c1oc2c(CN3CCOCC3)c(O)ccc2c2ccccc12 | -72
COc1ccc2oc(C(=O)Nc3ccc(C)cn3)c(C)c2c1 | -124
COc1ccc(C)cc1NC(=O)c1cc2c(s1)CCC2 | -143
COc1cc2ccccc2cc1C(=O)Nc1cc(C)ccn1 | -94.3
O=C(Nc1nccc(-c2cccs2)n1)c1cccs1 | -92
Nc1ccc2c(c1)C(=O)C(=O)c1ccccc1-2 | –
N#CCC(=O)Nc1ccc(C(=O)OCC(=O)c2ccc3c(c2)OCCO3)cc1 | -112
COc1ccccc1OCCNC(=O)c1ccc(Br)cc1 | -106.2
Cc1c(C(=O)Nc2nc3ccccc3[nH]2)oc2ccccc12 | -258
CC1(C)Cc2c(sc3nc(-c4cc5ccccc5o4)n(N)c(=O)c23)CO1 | -202.9
C/C(=N\NC(=O)c1ccc(O)cc1)c1cc2ccccc2o1 | -98.0
COc1ccccc1NC(=O)C(=O)N/N=C(\C)CC(=O)Nc1ccc(OCc2ccccc2)cc1 | -61.6
CC(C)c1ccc(/C=N/N2CCCCC2)cc1 | -143.3
SMILES | aSyn 5UTR act
O=C(NNC(=S)Nc1ccc(Br)cc1)c1ccccc1 | -107
Oc1ccc(/C=N/Nc2ncc(Cl)cc2Cl)cc1 | -73
O=C1C(N2CCOCC2)=C(n2nnc3ccccc32)C(=O)c2ccccc21 | –
COc1ccccc1NC(=O)C(=O)Nc1ccccn1 | -167.0
O=C(O)c1cccc(NC(=S)N/N=C/c2ccccc2OCc2ccc(Br)cc2)c1 | -83.7
Cc1cccc(C(=O)NC2CCCCCCC2)c1 | -213.7
COCCn1c(C)cc(C(=O)CN2C(=O)NC3(CCCCCCC3)C2=O)c1C | -99
CC(CC(=O)NCc1ccccc1)C1CCCO1 (stereo unspecified) | -62
COc1cc(SC)ccc1C(=O)Nc1nc2ccccc2[nH]1 | –
COc1ccc(C(=O)Nc2ccccc2C(=O)O)cc1Cl | -123.1
O=C(NC1CCCCCC1)c1ccc(N2CCCC2=O)cc1 | -101
Cc1ccc(/C=N\NC(=O)c2csnn2)cc1 | -69
O=C(N=C1c2ccccc2CN1c1ccc(F)c(Cl)c1)c1cccnc1Cl | -106
Cc1ccc(C(NC(=O)NCCCN2CCOCC2)=C(Cl)Cl)cc1F | -69.5
Cc1ccc(-c2cc(C(=O)N/N=C/c3c[nH]c4ccccc34)[nH]n2)cc1 | –
c1ccc2c(-c3nc(-c4ccncc4)no3)cccc2c1 | -272
Cc1cc(C)c2sc(NNC(=O)c3ccc(S(=O)(=O)N4CCc5ccccc5C4)cc3)nc2c1 | –
COc1ccc(-n2c(C)cc(/C=C3\SC(=O)NC3=O)c2C)cc1 | -146
CCOc1ccc(/C=C(/NC(=O)c2ccc(Cl)cc2)C(=O)O)cc1OCC | -86
O=c1c2ccccc2nc2c3ccccc3cnn12 | -172
O=C(N/N=C1/CC2C=CCC12)c1ccco1 (stereo unspecified) | -66.4
Cc1c(Cl)cccc1NC(=O)c1cc(-c2ccccc2O)n[nH]1 | -206
Cc1ccnc(N2CCN(C(=O)CSc3nc4ccccc4nc3N3CCC(C)CC3)CC2)c1 | -79.9
CCOC(=O)C1CCCN(Cc2cc(=O)oc3cc(C)ccc23)C1 (stereo unspecified) | -75
COc1cc(/C=N/NC(=O)CN2CCCCC2)ccc1OCc1ccc(Br)cc1 | -153.9
SMILES | aSyn 5UTR act
CC(C)c1cc(C(=O)Nc2cccc(C(F)(F)F)c2)no1 | -101.7
O=[N+]([O-])c1cccc(/C=N/N2CCN(c3ccccn3)CC2)c1 | -99.1
Nc1c(-c2ccc(Cl)cc2)cnc2c(-c3ccc(F)cc3)cnn12 | -95
CCOC(=O)C(NC(=O)CCl)(Nc1sc(C)c(CC)c1C#N)C(F)(F)F (stereo unspecified) | -75
Cc1c(C(C)(C)C)sc(=NC(=O)c2ccccc2O)n1C | -125
C/C=C/c1ccc(OCC(=O)OCc2csc(Nc3ccc(C)cc3)n2)c(OC)c1 | -177
Cc1ccc(NC(=S)NCCC2=CCCCC2)cc1 | -137
COc1cc(/C=C2\Oc3cc(O)ccc3C2=O)ccc1O | -194
CCCC(=O)Nc1sc2c(c1C#N)CCCCC2 | -167
Cc1ccc(-c2nn(-c3ccccc3)cc2CSC(=N)N)cc1 | –
O=C(Nc1ccc(F)c(Cl)c1)c1nsc(Cl)c1Cl | -110
Cc1oc2c(cc(NS(=O)(=O)c3ccc4c5c(cccc35)C(=O)N4)c3ccccc32)c1C(=O)OC(C)C | -68.8
COc1ccc2c(c1)CC/C2=N\OC(=O)c1cccc(C)c1 | -229.7
CC1CCN(S(=O)(=O)N2CCC(C(=O)NC3CCCC3)CC2)CC1 | -97
O=C(N/N=C/C(Br)=C/c1ccccc1)c1cc(-c2ccco2)[nH]n1 | -62.1
COc1ccc(OC)c(-c2cc(C(=O)Nc3c(C)nn(Cc4ccccc4C)c3C)no2)c1 | –
Cc1cc(OCCN2CCOCC2)ccc1Cl | -76
O=C(/C=C/c1ccc(-c2ccccc2[N+](=O)[O-])o1)c1ccccc1 | -120.4
O=C(N/N=C/c1ccc(Br)o1)c1ccc2c(c1)OCCO2 | -123
CCc1ccc(C(=O)Nn2cnc3ccccc3c2=O)cc1 | -150
O=C(Nc1ccc(Cl)cn1)c1ccccc1[N+](=O)[O-] | -77
O=C(Nc1ccc2c3c(cccc13)CC2)c1ccc(Br)o1 | -76
COc1ccc2oc(C)c(C(=O)c3ccc(C)cc3)c2c1 | -86
O=C(c1cnsn1)N1CCC(CO)(Cc2cccc(F)c2)CC1 | -138
COc1ccc(C(=O)Nc2nc3c(s2)Cc2cc(OC)ccc2-3)cc1 | -109
SMILES | aSyn 5UTR act
COc1ccccc1Nc1nc(NCC(C)C)nc(N)c1[N+](=O)[O-] | –
COc1cc(OC)cc(C(=O)/C=C2\Sc3ccccc3N2C)c1 | -154
c1ccc(-c2csc(NNC3=NCCCCC3)n2)cc1 | -72
O=C(CNS(=O)(=O)c1cccs1)N1CCc2ccccc2C1 | -72
Cc1cnc(NC(=O)Nc2ccc(Cl)cc2)s1 | -187
N=C1N(/N=C/c2ccccc2)C(=Nc2ccccc2)C(=S)N1c1ccccc1 | -186
Cn1nccc1C(=O)NC(=S)Nc1sc2c(c1C#N)CCCCC2 | -148
COc1ccccc1C(=O)NC1CCCCCCC1 | -70.5
COCCn1c(C)cc(/C=C2/SC(=O)N(C(C)C(=O)OC)C2=O)c1C (stereo unspecified) | -154
CC(=O)Nc1ccc(/C=C/c2nc(-c3ccccc3O)n[nH]2)cc1 | -202.2
O=C(Nc1ccc2c(c1)nc1n2CCOC1)c1ccco1 | -66
